# High-throughput results (PubChem BioAssay)
# Six1-Eya2 blk = inhibitors of human Six1/Eya2 interaction; Q15475+O00167; AlphaScreen GST-Six1/His-Eya2 binding, biochemical; hits give low values; activity change, % (no concentration beside the values); 360,000 compounds, 0.56% hits; AID 651725; in the data active = activity change below about -65%; inconclusive = mostly about -30% to -63%; note: % is set by controls: 0 for no effect and ±100 for the full control effect
# Target sequence (O00167 whole entry, looked up): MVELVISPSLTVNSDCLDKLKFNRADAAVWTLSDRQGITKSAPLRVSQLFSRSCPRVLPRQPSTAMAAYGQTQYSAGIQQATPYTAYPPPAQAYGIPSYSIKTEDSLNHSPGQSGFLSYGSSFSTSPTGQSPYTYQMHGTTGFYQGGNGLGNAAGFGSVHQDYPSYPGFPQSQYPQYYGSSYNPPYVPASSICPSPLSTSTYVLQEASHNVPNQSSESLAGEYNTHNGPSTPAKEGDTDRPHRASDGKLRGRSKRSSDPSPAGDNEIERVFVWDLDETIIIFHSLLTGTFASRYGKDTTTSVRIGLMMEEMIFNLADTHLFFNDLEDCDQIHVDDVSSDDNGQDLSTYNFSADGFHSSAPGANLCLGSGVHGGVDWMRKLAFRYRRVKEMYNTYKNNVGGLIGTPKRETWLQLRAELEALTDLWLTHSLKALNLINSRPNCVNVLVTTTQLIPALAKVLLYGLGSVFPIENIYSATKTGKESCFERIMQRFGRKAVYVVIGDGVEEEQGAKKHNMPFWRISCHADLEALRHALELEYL
# Target sequence (Q15475 whole entry, looked up): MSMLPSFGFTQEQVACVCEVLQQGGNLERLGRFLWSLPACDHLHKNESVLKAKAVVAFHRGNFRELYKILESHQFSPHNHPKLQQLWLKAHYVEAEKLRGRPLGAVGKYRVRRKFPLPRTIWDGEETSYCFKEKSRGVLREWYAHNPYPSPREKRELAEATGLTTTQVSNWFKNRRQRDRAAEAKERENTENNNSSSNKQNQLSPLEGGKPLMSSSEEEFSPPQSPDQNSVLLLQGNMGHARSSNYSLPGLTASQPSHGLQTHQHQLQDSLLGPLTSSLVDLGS
#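 AlphaScreen luminescence read after one hour at 37 °C in darkness. Pin-transferred compounds met GST-Six1 and His-Eya2 protein (5X stock 250 nM/500 nM) plus glutathione donor and Ni-chelate acceptor beads (5X, 50 ug/mL).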
# JMJD2A Tudor = JMJD2A Tudor domain (human) inhibition. 390,000 compounds, 4.4% hits. Potency, µM (series often up to 114 µM), for inactives: at the highest dose activity change, negative = inhibition, hits mostly inhibitors. AlphaScreen JMJD2A-Tudor / H3K4me3 peptide binding. O75164. AID 504339; note: potency is the fitted concentration of half-maximal effect; % is set by controls: 0 for no effect and ±100 for the full control effect; nearly all actives have a fitted effect of over 50% in size
# BAZ2B block = blocks human BAZ2B. Q9UIF8. AlphaScreen BAZ2B-H3K14Ac peptide displacement. 360,000 compounds, 4.4% hits. AID 504333. Potency, µM (highest dose often 114 µM), for inactives: top-dose activity change, negative = inhibition, hits mostly inhibitors; note: potency is the fitted concentration of half-maximal effect; % is set by controls: 0 for no effect and ±100 for the full control effect; nearly all actives have a fitted effect of over 60% in size
#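 AlphaScreen displacement: compounds (up to 110uM) incubated 30 min at room temperature with a preformed 50 nM BAZ2B/50 nM biotinylated H3K14Ac peptide complex in PBS pH 7.4 with Tween-20. Donor and acceptor beads at 10 ug/mL final added, 20 min light-protected before reading.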
# CtBP-E1A inh = blocks the CtBP interaction with E1A; AlphaScreen GST-E1A/His-CtBP binding, 1536-well; hits give low values; activity change, % (test concentration not listed); 340,000 compounds, 0.49% hits; in the data active = activity change below about -65%; inconclusive = mostly about -30% to -63%; note: % is set by controls: 0 for no effect and ±100 for the full control effect
#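 Protein mix (5X: 125 nM each GST-E1A, His-CtBP) was incubated with pinned compound 2 h at 37 deg C in dark, in 50 mM Tris pH 8.0 buffer with 300 mM NaCl. Glutathione donor and nickel acceptor beads followed; AlphaScreen signal read after 1 h.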
# HP1b binding inh = blocks HP1-beta chromodomain binding to methylated histone tails | P83916 | AlphaScreen HP1-beta / biotin-H3K9me3 peptide binding | Potency, µM (highest dose often 114 µM), without a hit: top-dose activity change, negative = inhibition, most hits filed as inhibitors | 390,000 compounds, 0.56% hits | AID 540317; note: potency is the fitted concentration of half-maximal effect; nearly all actives have a fitted effect of over 70% in size
#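 Compound inhibition of the preformed complex between 50 nM HP1-beta and 50 nM biotinylated H3K9me3 peptide was read by AlphaScreen. Buffer was PBS pH 7.4 with 0.01% Tween-20. Incubations ran 30 min at room temperature, with 10 ug/mL donor/acceptor beads.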
# G9a block = inhibitors of human histone lysine methyltransferase G9a | Potency, µM (series often up to 102 µM), without a hit: at the top dose activity, negative = inhibition, most hits filed as inhibitors | G9a H3K9 monomethylation, AlphaScreen, 2 h | 350,000 compounds, 8.8% hits | AID 504332; note: potency is the fitted concentration of half-maximal effect; % is set by controls: 0 for no effect and ±100 for the full control effect; nearly all actives have a fitted effect of over 75% in size
#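 Using a bead-based AlphaScreen, monomethylated H3K9 product from 2 h room-temperature reactions (G9a 20 nM, peptide 500 nM, SAM 20 uM) was detected with 0.5 ug/mL rabbit anti-H3K9me1 antibody.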
# An asterisk follows results filed as active; u = inconclusive; x = not tested or not shown; [ ] = another dose, or the depositor's remark. Compounds with a hit are over-represented: about 10% of the library has one in this group of screens. Unless noted, calls come from the whole dose curve; as a rule, active = well fitted inhibition curve with a large enough effect; inconclusive = small, poorly fitted or top-dose-only effect; inactive = no such curve, though single readings can be large or run the other way.
SMILES,Six1-Eya2 blk,JMJD2A Tudor,BAZ2B block,CtBP-E1A inh,HP1b binding inh,G9a block
COc1ccc(N2CCN(Cc3nc4c(c(=O)[nH]c(=O)n4C)n3Cc3ccccc3C)CC2)cc1,x,-4.3%,-23.0%,x,18.6%,28.2µM*
Cc1cccc(CN2C(=O)c3ccccc3Sc3ccc(C(=O)NCc4cccs4)cc32)c1,x,-22.9%,-4.9%,x,19.6%,4.4%[59 µM]
C#CCOCCOCCOCCNc1nc(N2CCN(C(=O)CCCCCCCCCCNC(=O)[C@@H](CCSC)n3cc(CCO)nn3)CC2)nc(N2CCN(C(=O)CCCCCCCCCCNC(=O)[C@H](CO)n3cc(CCCCCN)nn3)CC2)n1,-13.2,79.4µM*,u,-1.7,u,-11.2%[2.33 µM]
Cc1cccc(/C=N/n2c(-c3ccccc3)n[nH]c2=S)c1O,-0.6,22.4µM*,u,-20.9,50.1µM*,1.26µM*
Cc1ccccc1NC(=O)c1ccc(F)c(S(=O)(=O)N(C)Cc2ccccc2)c1,x,-22.3%,4.8%,x,6.2%,0.3%[59 µM]
CC(C)C(C)NC(=O)CSc1ccc(S(=O)(=O)N2CCOCC2)cn1 (stereo not drawn),3.0,-1.3%,6.5%,0.0,25.1%,17.5%[12.7 µM]
COc1cc2c(cc1OC)CN(C(=O)c1ccc3[nH]c(C)c(C)c3c1)CC2,-14.9,u,50.1µM*,-6.4,-27.4%,x
O=C(O)[C@@H]1CCCN1C(=O)CCc1c[nH]c2ccccc12,3.1,-18.5%,4.9%,0.2,30.8%,-5.7%
C/C(=N/NS(=O)(=O)c1ccc(F)cc1)c1ccncc1,3.5,-22.0%,-13.6%,5.7,32.3%,22.4µM*
COc1ccc(OCC(=O)NC2CCCCCCC2)cc1,1.4,-1.4%,3.0%,12.0,41.1%,3.9%
Cc1cccc(C)c1NC(=O)Cn1c(=O)n(CCC(=O)NCc2ccccc2Cl)c(=O)c2sccc21,x,1.7%,-35.8%,x,38.2%,-2.1%[59 µM]
Cc1cc2ccccc2nc1SCC(=O)NC1CCCCC1,0.6,-2.1%,u,11.0,48.3%,x
CCc1ccc(NC(=O)CC2C(=O)N(c3ccc(Cl)cc3)C(=O)N2C2CCCC2)cc1 (stereo not drawn),x,-1.0%,-13.8%,x,59.7%,u
CN1c2ccccc2N(C)C1(C)c1ccccc1,-24.2,8.91µM*,46.4%,-16.7,u,u
COc1ccc(N2CCN(C(=O)c3ccc4c(c3)CC(c3ccccc3)OC4=O)CC2)cc1 (stereo not drawn),-9.7,u,39.8µM*,0.1,-13.2%,10µM*
Cc1nc(SCc2ccc(C(=O)O)cc2)c2c(C)c(C)sc2n1,-11.6,-9.4%,u,-24.0,-12.2%,-9.8%
Cc1cccn2c(/C=N/OCc3cccc(F)c3)c(-c3ccc(Cl)cc3)nc12,-4.4,81.5%,38.9%,4.9,119.7%,17.3%[0.0925 µM]
Cc1nnc(SCC(=O)NNC(=O)c2ccccc2)n1-c1ccccc1,0.0,50.1µM*,8.1%,17.6,28.3%,-43.6%[59 µM]
Cn1c(SCC(=O)N2CCOCC2)nnc1-c1ccncc1,-5.5,0.7%,6.9%,-6.7,7.4%,-11.8%[59 µM]
CCN(Cc1ccccc1)C(=O)Cn1c(=O)n(-c2cccc(C)c2)c(=O)c2c1c1cc(OC)ccc1n2C,x,11.9%,4.7%,x,40.5%,4.0%[59 µM]
CCOc1ccc(Nc2nc(Cc3nnc(SCC(=O)NCC4CCCO4)n3C)cs2)cc1 (stereo not drawn),-14.6,u,u,-7.4,-7.9%,-21.7%[59 µM]
O=c1nc(/C=C/c2ccc(O)c(O)c2)oc2ccccc12,-18.6,-28.6%,u,-16.2,-6.3%,39.8µM*
CN(C)CCN(Cc1ccco1)C(=O)c1cc2c(Cl)nc3ccccc3c2s1,-1.1,u,-33.4%,-3.8,-9.5%,u
COC(=O)c1c(C)oc2ccc(N(C(=O)c3ccncc3)S(=O)(=O)c3cc(C)c(C)cc3C)cc12,x,-30.8%,-25.9%,x,12.3%,10µM*
C1CSC2(N1)C1CC3CC(C1)CC2C3 (stereo not drawn),-6.9,-32.5%,-2.1%,-1.0,-3.8%,6.31µM*
CCn1c2ccc(C)cc2c2n[nH]c(=S)nc21,-74.9*,-30.2%,-36.3%,-87.9*,28.4%,7.08µM*
C[N+](C)(C)C/C=C1/COCO1,1.2,u,-2.4%,2.9,-3.2%,50.1µM*
